Drawing on PubChem BioAssay, this text covers composite z-score and z-score for five compounds.

Activity calls are given as the source filed them.

The nature of assay [1]: small molecules captured by biotinylated probe aFSTL3 – biochemical, small-molecule microarray, fluorescence 635/667, stem cell growth factor project, primary screen (AID 1064).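 Note: measures binding of the biotinylated anti-FSTL3 antibody to printed compounds.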 To be noted: higher = more signal.
A short description of assay [2]: binders from COS7 lysate, DM2A8 probe, primary screen, torsin A project, cell lysate, small-molecule microarray, fluorescence 635/667 (AID 1065). Conditions: higher = more signal, COS7 lysate expressing mutant human TOR1A.
Assay [3] can be described thus: small molecules captured by biotinylated probe aFGF2 – biochemical, small-molecule microarray, fluorescence 635/667, stem cell growth factor project, primary screen (AID 1067).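 Note: measures binding of biotinylated aFGF2 protein to printed compounds on slides; z-score merges feature fluorescence and signal-to-noise across triplicate slides.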 Conditions: higher = more signal.
A short description of assay [4]: small molecules captured by biotinylated probe aFGF10 – biochemical, small-molecule microarray, fluorescence 635/667, stem cell growth factor project, primary screen (AID 1071).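 Note: score merges 667 nm spot intensity and signal to noise from triplicate slides.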 To be noted: higher = more signal.
Assay [5] addresses Neurogenic locus notch homolog protein 2 (Homo sapiens) (UniProt Q04721). Kind of assay: small molecules binding Notch2 protein – biochemical, small-molecule microarray, 635 nm fluorescence, stem cell growth factors, primary screen (AID 1073). Conditions: higher = more signal.
Assay [6] concerns the target Pro-neuregulin-1, membrane-bound isoform (Homo sapiens) (UniProt Q02297). Kind of assay: small molecules binding neuregulin-1 protein – biochemical, small-molecule microarray, fluorescence 635/667, psychiatric disease protein project, primary screen (AID 1075).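 Note: score combines 667 nm spot fluorescence with signal to noise.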 To be noted: NRG1 binding, 635 nm fluorescence, higher = more signal.
In assay [7] the test system is Neuregulin-1 EGF-like domain. Description: small molecules binding NRG1 EGF domain – biochemical, small-molecule microarray, 635 nm fluorescence, primary screen (AID 1081).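 Note: binding of the protein to compounds printed on small-molecule microarray slides.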 Conditions: higher = more signal.
Assay [8] is described as follows: FRG1 expression reporter modulators in myotubes – cell-based, C2C12 myotubes, firefly/Renilla luciferase, luminescence, FRG1 inhibition for FSHD, primary screen (AID 1084). Conditions: FRG1 promoter luciferase, higher = more signal, called active from +8 up or from −8 down.
Assay [9] in a line: small molecules captured by biotinylated probe aFST – biochemical, small-molecule microarray, fluorescence 635/667, stem cell growth factor project, primary screen (AID 1086).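 Note: score merges 667 nm fluorescence with signal-to-noise of each printed compound spot.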 Conditions: higher = more signal.
Assay [10] in a line: binders of probe aHhip on microarray, primary screen, stem cell growth factor project, biochemical, small-molecule microarray, fluorescence 635/667 (AID 1087).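 Note: score merges spot fluorescence at 667nm with spot signal to noise ratio.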 To be noted: higher = more signal.
Assay [11] relates to PRMT1 (protein arginine N-methyltransferase 1). Description: small molecules binding arginine methyltransferase PRMT1 – biochemical, small-molecule microarray, 635 nm fluorescence, primary screen (AID 1088).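 Note: binding of Prmt1 protein to compounds spotted on small-molecule microarray slides.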 To be noted: higher = more signal.
Assay [12] is described as follows: growth effects on S. cerevisiae YJM789 – YJM789 clinical isolate, OD600, 24 h, basal, primary screen (AID 1089).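 Note: growth of clinical yeast isolate S. cerevisiae YJM 789 seeded 1000 cells per well; test concentration not given here.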 To be noted: higher = more signal, called active from +8 up or from −8 down.
A short description of assay [13]: S. pombe growth modifiers, basal conditions – strain 972, OD600, 24 h, no modulator, primary screen (AID 1090).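 Note: basal condition with compound alone and no growth modifier present; test concentration not given here.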 Conditions: S. pombe 972 growth, higher = more signal, called active from +8 up or from −8 down.
The nature of assay [14]: budding yeast growth modifiers under rapamycin – strain BY4716, OD600, 96 h, primary screen (AID 1091). Note: test concentration not given here. To be noted: S. cerevisiae BY4716 + rapamycin, higher = more signal, called active from +8 up or from −8 down.
The target of assay [15] is Torsin-1A-interacting protein 2 (Homo sapiens) (UniProt Q8NFQ8). Kind of assay: small molecules binding lysate-expressed LULL1 – cell lysate, human LULL1 lysate, 635/667 nm fluorescence, primary screen (AID 1092).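 Note: probe is lysate of COS7 cells overexpressing human LULL1; score merges per-feature 667 nm fluorescence with signal-to-noise.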 To be noted: small-molecule microarray, hLULL1 lysate binding, 635 nm fluorescence; higher = more signal.
The nature of assay [16]: optical density change of DRC41 E. coli – strain DRC41, OD650, 24 h, E. coli filamentation project, primary screen (AID 1093).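 Note: MC1000 strain lacking acrAB efflux and sulA so SOS filamentation is blocked; test concentration not given here.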 Conditions: E. coli DRC41 growth, higher = more signal, called active from +8 up or from −8 down.
Assay [17] can be described thus: probe aLefty2 binding to arrayed compounds – biochemical, biotinylated probe, 635/667 nm fluorescence, primary screen (AID 1094).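 Note: score merges spot fluorescence near 667 nm with spot signal-to-noise ratio.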 Conditions: small-molecule microarray, higher = more signal.
The subject of assay [18] is Noggin (protein binding on small-molecule microarray). Description: small molecules binding Noggin protein – biochemical, 635/667 nm fluorescence, primary screen (AID 1095).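 Note: score merges 667 nm feature fluorescence with signal to noise over triplicate slides.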 To be noted: 635 nm fluorescence, higher = more signal.
Assay [19] has as its target Neurogenic locus notch homolog protein 3 (Homo sapiens) (UniProt Q9UM47). Kind of assay: small molecules binding NOTCH3 protein – biochemical, 635/667 nm fluorescence, primary screen (AID 1096). To be noted: small-molecule microarray, 635 nm fluorescence, higher = more signal.
A short description of assay [20]: probe aEGFR binding to arrayed compounds – biochemical, biotinylated probe, 635/667 nm fluorescence, primary screen (AID 1097).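 Note: probe is a biotinylated anti-EGFR antibody binding compounds printed on slides; score combines fluorescence near 667 nm and signal to noise of each spot.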 To be noted: small-molecule microarray, higher = more signal.

Chain of Pro-neuregulin-1, membrane-bound isoform (Homo sapiens) (Q02297 whole entry, looked up, the tested form may be a part, canonical isoform): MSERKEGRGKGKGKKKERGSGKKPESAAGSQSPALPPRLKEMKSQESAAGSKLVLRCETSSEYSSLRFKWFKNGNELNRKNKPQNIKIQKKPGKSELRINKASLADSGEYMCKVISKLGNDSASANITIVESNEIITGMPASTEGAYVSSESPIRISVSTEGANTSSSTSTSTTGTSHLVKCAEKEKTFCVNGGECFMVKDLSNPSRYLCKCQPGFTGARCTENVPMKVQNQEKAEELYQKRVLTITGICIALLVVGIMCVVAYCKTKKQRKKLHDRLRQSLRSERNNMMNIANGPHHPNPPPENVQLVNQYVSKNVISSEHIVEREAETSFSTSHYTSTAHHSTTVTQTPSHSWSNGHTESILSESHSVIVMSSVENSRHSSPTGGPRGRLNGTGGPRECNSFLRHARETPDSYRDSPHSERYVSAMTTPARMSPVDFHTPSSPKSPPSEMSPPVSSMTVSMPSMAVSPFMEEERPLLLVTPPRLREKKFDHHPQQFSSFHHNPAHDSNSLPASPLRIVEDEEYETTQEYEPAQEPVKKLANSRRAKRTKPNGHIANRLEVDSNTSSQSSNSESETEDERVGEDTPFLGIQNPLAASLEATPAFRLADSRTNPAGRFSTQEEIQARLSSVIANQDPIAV
Chain of Neurogenic locus notch homolog protein 3 (Homo sapiens) (Q9UM47 whole entry, looked up): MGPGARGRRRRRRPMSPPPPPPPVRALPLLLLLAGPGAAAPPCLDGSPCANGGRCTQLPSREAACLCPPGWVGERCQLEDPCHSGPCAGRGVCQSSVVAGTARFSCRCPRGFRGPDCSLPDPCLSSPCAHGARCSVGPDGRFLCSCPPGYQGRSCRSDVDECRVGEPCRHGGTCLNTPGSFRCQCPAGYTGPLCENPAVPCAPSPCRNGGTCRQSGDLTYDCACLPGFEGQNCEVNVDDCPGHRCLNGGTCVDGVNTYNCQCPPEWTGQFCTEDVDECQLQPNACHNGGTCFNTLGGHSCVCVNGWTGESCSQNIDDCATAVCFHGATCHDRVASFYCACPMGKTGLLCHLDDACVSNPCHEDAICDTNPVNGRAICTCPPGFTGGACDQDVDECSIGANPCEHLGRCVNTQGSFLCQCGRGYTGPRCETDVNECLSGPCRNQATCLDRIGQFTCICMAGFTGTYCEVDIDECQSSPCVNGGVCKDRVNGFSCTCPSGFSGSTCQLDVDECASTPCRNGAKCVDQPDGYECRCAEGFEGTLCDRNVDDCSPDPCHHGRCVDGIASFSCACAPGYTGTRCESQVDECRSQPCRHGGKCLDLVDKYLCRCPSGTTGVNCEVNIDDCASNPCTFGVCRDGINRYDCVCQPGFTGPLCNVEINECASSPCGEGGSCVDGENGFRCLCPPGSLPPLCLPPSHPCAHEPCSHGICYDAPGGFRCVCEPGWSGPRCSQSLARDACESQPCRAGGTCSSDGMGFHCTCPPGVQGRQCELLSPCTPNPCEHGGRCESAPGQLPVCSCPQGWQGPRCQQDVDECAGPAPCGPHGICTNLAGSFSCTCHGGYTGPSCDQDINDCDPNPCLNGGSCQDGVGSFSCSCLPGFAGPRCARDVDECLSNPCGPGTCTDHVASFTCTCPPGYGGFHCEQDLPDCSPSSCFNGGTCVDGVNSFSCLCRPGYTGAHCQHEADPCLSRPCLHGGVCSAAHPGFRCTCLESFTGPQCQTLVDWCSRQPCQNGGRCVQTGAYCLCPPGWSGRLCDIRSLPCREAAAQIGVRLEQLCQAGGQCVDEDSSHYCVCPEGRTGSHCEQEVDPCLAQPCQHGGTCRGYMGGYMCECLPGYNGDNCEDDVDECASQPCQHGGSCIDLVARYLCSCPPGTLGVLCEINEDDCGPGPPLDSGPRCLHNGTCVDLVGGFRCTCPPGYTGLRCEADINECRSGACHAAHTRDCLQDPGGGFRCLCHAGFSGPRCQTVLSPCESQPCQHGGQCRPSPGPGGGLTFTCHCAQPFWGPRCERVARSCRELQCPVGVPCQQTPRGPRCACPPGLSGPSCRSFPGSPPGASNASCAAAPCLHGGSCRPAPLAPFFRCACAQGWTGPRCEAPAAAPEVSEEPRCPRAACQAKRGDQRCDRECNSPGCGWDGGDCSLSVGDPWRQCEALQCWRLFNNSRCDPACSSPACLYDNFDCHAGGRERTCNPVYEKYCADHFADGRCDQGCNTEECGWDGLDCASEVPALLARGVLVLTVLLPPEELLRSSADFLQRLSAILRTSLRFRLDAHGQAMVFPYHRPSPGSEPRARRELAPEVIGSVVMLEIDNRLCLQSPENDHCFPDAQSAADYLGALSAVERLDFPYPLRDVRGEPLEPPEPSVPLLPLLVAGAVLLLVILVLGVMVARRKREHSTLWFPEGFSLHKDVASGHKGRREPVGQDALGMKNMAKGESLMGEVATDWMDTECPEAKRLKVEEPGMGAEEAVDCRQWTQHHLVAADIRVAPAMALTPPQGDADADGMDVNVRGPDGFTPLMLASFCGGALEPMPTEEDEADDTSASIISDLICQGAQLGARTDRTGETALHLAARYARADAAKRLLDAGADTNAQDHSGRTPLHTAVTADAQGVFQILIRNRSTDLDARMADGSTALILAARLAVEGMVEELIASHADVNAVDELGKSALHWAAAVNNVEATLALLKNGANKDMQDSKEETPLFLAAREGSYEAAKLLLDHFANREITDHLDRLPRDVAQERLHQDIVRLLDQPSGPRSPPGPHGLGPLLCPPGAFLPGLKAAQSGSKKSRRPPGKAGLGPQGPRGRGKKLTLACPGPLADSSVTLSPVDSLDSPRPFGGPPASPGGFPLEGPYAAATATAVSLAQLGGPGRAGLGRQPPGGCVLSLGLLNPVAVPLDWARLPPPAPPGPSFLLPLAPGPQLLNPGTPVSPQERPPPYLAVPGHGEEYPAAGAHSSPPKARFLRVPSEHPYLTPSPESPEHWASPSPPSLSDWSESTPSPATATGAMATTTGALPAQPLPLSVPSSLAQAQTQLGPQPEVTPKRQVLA
Chain of Torsin-1A-interacting protein 2 (Homo sapiens) (Q8NFQ8 whole entry, looked up): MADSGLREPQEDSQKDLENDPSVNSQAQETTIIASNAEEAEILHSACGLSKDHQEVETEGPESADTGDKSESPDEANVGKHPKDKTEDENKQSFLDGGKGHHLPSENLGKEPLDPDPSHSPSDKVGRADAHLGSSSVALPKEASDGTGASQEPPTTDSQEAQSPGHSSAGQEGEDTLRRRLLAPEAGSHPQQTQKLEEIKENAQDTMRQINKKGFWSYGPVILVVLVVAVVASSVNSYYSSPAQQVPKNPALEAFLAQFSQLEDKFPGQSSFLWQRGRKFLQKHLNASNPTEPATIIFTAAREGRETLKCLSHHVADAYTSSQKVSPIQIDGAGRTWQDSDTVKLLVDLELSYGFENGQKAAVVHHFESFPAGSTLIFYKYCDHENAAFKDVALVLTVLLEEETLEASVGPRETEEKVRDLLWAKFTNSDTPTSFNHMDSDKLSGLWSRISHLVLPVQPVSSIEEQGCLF

Consider `CCCC[C@@H]1C[C@H]1[C@@H](NC(=O)c1ccccc1)c1ccc(C(F)(F)F)cc1`, for which the composite z-score is 0.79 in [1]; -1.02 in assay [2]; -0.0908 in assay [3]; -0.333 in [4]; -0.601 in assay [5]; -0.612 in assay [6]. Also, the composite z-score was -0.521 in assay [7]; 0.0249 in assay [9]; -0.175 in [10]; -0.914 in assay [11]; -0.962 in assay [15]; 0.161 in [17]. Moreover, the composite z-score in [18] was 0.337; in assay [19] it was -0.769; in [20], -0.15. Moreover, the z-score in [8] is -0.858 (inactive); in assay [12] it was 0.82 (inactive); in assay [13] it was 0.987 (inactive); in [14] it was 0.151 (inactive); in assay [16], -0.582 (inactive).

As to `COC(=O)[C@@]1(Cc2ccc(OC)cc2)[C@H]2c3cc(C(=O)N(C)C)n(Cc4ccc(Cl)c(C(F)(F)F)c4)c3C[C@H]2CN1C(=O)c1ccccc1`, the composite z-score in assay [1] came out at 1.33; in assay [2] it was 0.218; in [3] it was 0.262; in assay [4] it was 0.473; in assay [5] it was 1.47; in assay [6] it was 1.39. The composite z-score in assay [7] came to 1.03; in assay [9], 1.73; in assay [10], 1.71; in assay [11] it was 0.295; in assay [15], 3.06; in [17], 0.539. Also, the composite z-score in assay [18] is -0.0329; in assay [19], 1.02; in assay [20] it was 0.35. Moreover, the z-score in [8] is 0.282 (inactive); in assay [12], 1.01 (inactive); in [13] it was 1.38 (inactive); in assay [14], 2.98 (inactive); in [16], -0.397 (inactive).

`CC(CO)N1C(=O)[C@@H]2[C@H]3C(=O)OCC=C[C@H]3OC23C=CCN(Cc2ccccc2)C(=O)[C@@H]13` (stereo not given in full): the composite z-score in assay [1] is 0.0457; in [2], -0.31; in assay [3] it was -0.166; in assay [4], -0.166; in assay [5], -0.374; in assay [6] it was -0.622. Further, the composite z-score was 0.307 in [7]; -0.531 in assay [9]; 0.12 in assay [10]; -1.28 in assay [11]; 1.41 in assay [15]; -0.219 in [17]. Further, the values for the composite z-score in [18], in [19] and in assay [20] were -0.662, 0.0095 and -0.206, respectively. For the same compound, the z-score in assay [8] was -0.282 (inactive); in [12] it was -0.163 (inactive); in assay [13] it was -0.528 (inactive); in assay [14], -1.45 (inactive); in assay [16] it was 2.31 (inactive).

Take `C[C@@H]1NC(=O)[C@@]23C(=O)N[C@@H](Cc4ccccc4)C2[C@H](C)[C@@]2(C)O[C@H]2C3/C=C/C/C=C\CNC(=O)[C@@H]2CCCN2C1=O` (stereo not given in full): the composite z-score is -0.301 in [1]; 0.009 in assay [2]; -0.158 in assay [3]; 0.139 in [4]; -0.355 in assay [5]; -0.365 in assay [6]. Further, the composite z-score in [7] was 0.519; in [9] it was -0.276; in assay [10], -0.249; in assay [11], -0.422; in assay [15] it was -0.516; in [17] it was -0.132. For the same compound, the results for the composite z-score in assay [18], in assay [19] and in [20] were -0.044, -0.526 and -0.266, respectively. Besides, the z-score was 0.251 (inactive) in assay [8]; -0.498 (inactive) in assay [12]; -0.409 (inactive) in assay [13]; -0.524 (inactive) in assay [14]; -0.874 (inactive) in [16].

As for `NC(=O)NCC#Cc1ccc2c(c1)[C@]1(C(=O)N2)[C@H](C(=O)O)[C@H]2C(=O)O[C@H](c3ccccc3)[C@H](c3ccccc3)N2[C@@H]1c1ccc(OCCO)cc1`, the composite z-score is 0.131 in assay [1]; 0.35 in assay [2]; -0.139 in assay [3]; 0.0382 in assay [4]; 0.247 in [5]; 0.881 in assay [6]. Besides, the composite z-score in [7] was 0.851; in [9], 0.718; in assay [10] it was -0.0994; in assay [11], 1.1; in assay [15], 1.37; in assay [17], -0.199. Further, the composite z-score in [18] was 0.205; in [19], 0.1; in [20] it was -0.181. Besides, the z-score was -0.359 (inactive) in assay [8]; 0.33 (inactive) in assay [12]; 0.459 (inactive) in assay [13]; -0.524 (inactive) in assay [14]; 0.8 (inactive) in [16].
